IL1B secr inh: inhibitors of inflammasome signaling (IL-1 beta secretion) | THP-1 LPS/ATP IL-1B secretion, AlphaLISA, 16 h; hits give low values | activity change, % at 57.5 µM | 4.7% of 360,000 active | AID 743279; in the data active means activity change below about -50%; inconclusive means mostly about -30% to -49%
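THP-1 cells pretreated 1 hr with compounds (up to 57.5 uM final), then stimulated with LPS (250 ng/mL final) plus ATP (1.25 mM final); secreted IL-1B measured by AlphaLISA after 16 hr, decreased signal indicating inhibition.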
TDP1 cell noCPT: qHTS for Inhibitors of human tyrosyl-DNA phosphodiesterase 1 (TDP1): qHTS in cells in absence of CPT | DT40 Tdp1-/- hTDP1 cells, no CPT, ATP luminescence, 48 h | Potency, µM (doses to about 46.2 µM), for the others: top-dose activity change, negative = growth inhibition, most hits filed as inhibitors | 15% of 420,000 active | AID 686978, 2013; further: potency means the concentration at half of the fitted maximal effect; nearly all actives have a fitted effect of over 55% in size
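Cells were dispensed at 400 per well, compounds added by pin tool, plates incubated ≥48 hr at 37 °C, then CellTiter-Glo added for 30 min at room temperature before luminescence reading. Line: DT40 Tdp1-/- complemented with hTDP1; camptothecin omitted.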
ELG1 repair inh: inhibitors of ELG1-dependent DNA repair in HEK293T cells; AID 504467; HEK293T ELG1-luciferase reporter, luminescence, 16 h; DNA damage induced by 5-fluorouridine; Potency, µM (doses to about 46.1 µM), inactives show at the top dose activity change, negative = inhibition, actives largely listed as inhibitors; 2.3% of 330,000 active; further: potency means the concentration at half of the fitted maximal effect; nearly all actives have a fitted effect of over 55% in size
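Luminescence from the luciferase reporter, measured 30 min after ONE-Glo reagent at room temperature, was the read-out. Beforehand, 2,000 cells per well were exposed for 16 hr at 37 °C to 5-fluorouridine together with compound or vehicle.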
HT1080NT lethal: kills 2HG-producing HT-1080-NT fibrosarcoma cells; HT-1080-NT fibrosarcoma viability, CellTiter-Glo ATP luminescence, 48 h; Potency, µM (doses to about 46.1 µM), for inactives: top-dose activity, negative = less viability, actives largely listed as cytotoxic; 1.6% of 360,000 active;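 further: NT is the 2HG producing partner of a matched IDH1 knockdown line; potency means the concentration at half of the fitted maximal effect; 0% = DMSO-treated cells and -100% = media-only wells without cells; nearly all actives have a fitted effect of over 55% in size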
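Viability of the 2HG-overproducing fibrosarcoma line after 48 hours of compound exposure at 37 degrees C was determined by luminescence with CellTiter-Glo, and concentration-effect curves were then fitted and categorized.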
DT40 TDP1 CPT: DT40-hTDP1 cell growth loss with CPT. chicken DT40 Tdp1-/-;hTDP1 cells + 20 nM CPT, ATP luminescence, 48 h. Potency, µM (titrated, usually from 46.2 µM), for the others: top-dose activity change, negative = growth inhibition, actives largely listed as inhibitors. 12% of 420,000 active. AID 686979; further: potency means the concentration at half of the fitted maximal effect; nearly all actives have a fitted effect of over 55% in size
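Chicken DT40 Tdp1-/- cells stably complemented with human TDP1 were seeded at 400 cells/well in medium containing 20 nM camptothecin, exposed to pin-transferred compounds, and grown at 37 °C for at least 48 hr. Viability was read as ATP luminescence.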
HT1080 IDH1KD tx: toxicity to HT-1080 IDH1 knockdown cells (counter line) | HT-1080 IDH1 knockdown viability, ATP luminescence, 48 h | Potency, µM (doses to about 46.1 µM), without a hit: top-dose activity, negative = toxicity, actives largely listed as cytotoxic | 2% of 360,000 active | AID 686971;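 further: potency means the concentration at half of the fitted maximal effect; 0% = DMSO wells and -100% = cell-free medium wells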
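In this qHTS, HT-1080 cells depleted of IDH1 are exposed for 48 h at 37 °C to compound titrations. Toxicity is scored from CellTiter-Glo luminescence, with DMSO as full viability and medium alone as none.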
* hit, by the source's call; ? = inconclusive; / = no result shown; ! = not active in a repeat; [ ] = dose if it differs, or a comment. Rows were chosen to be rich in hits. Some 19% of all compounds tested hit in one or more screens of this group. Unless noted, the call rests on the fitted dose curve; in most records, active means well fitted curve in the direction sought with a large enough effect; inconclusive means small, poorly fitted or top-dose-only effect, or another doubt; inactive means no such curve, though single readings can be large; an effect the other way counts as inactive or inconclusive. Unless noted, on the % scale 0 is the no-effect control and ±100 the full control effect.

SMILES | IL1B secr inh | TDP1 cell noCPT | ELG1 repair inh | HT1080NT lethal | DT40 TDP1 CPT | HT1080 IDH1KD tx
O=C1NC(=O)C2(CCCc3c([N+](=O)[O-])cccc32)N1 (centres undefined) | 1.0 | -3.7% | / | 4.8% | 23.0% | 0.1%
CCNS(=O)(=O)c1cccc(C(=O)c2c(C)cc3ccccn23)c1 | -15.2 | 14.6µM* | ? | 5.7% | ? | 5.9%
O=C1CC(c2ccccc2)Cc2[nH]c(=O)c(-c3nc(-c4ccc(Cl)c(Cl)c4)cs3)cc21 (centres undefined) | / | 2.31µM* | / | / | 3.26µM* | /
COc1cc(CN2CCN(Cc3ccc(C(F)(F)F)cc3)CC2)cc(OC)c1OC | -1.2 | 20.6µM* | ? | -6.5% | 23.1µM* | -6.3%
CN1CCN(c2ccc(-c3cc(NC=O)c4ncc(-c5ccc(F)c(Cl)c5)n4c3)cc2)CC1 | 82.3 | 16.4µM* | / | ? | 11.6µM* | ?
CN(C)CCNC(=O)Cn1c(=O)c2cccn2c2ccc(F)cc21 | ? | 16.4µM*! | 24.5% | -1.9% | 23.1µM*! | -5.8%
O=C(Nc1cccc(C(F)(F)F)c1)Nc1nnc(N2CCCCCC2)s1 | / | 5.8µM* | / | / | ? | /
CC(=O)N/C(=N\c1nc(C)cc(C)n1)Nc1ccc(Cl)cc1Cl | 9.6 | -13.2% | -12.5% | 18.2% | 21.6% | 26.3%
O=C1NC[C@H](Cc2ccccc2)N(C[C@@H]2CCCN2C[C@H](Cc2ccccc2)N2C[C@H](Cc3ccccc3)N(CCc3ccccc3)C(=O)C2=O)C1=O | -70.3* | ? | / | ? | ? | ?
N#Cc1ccccc1S(=O)(=O)N1CCN(C(=O)C2CC(=O)N(c3ccc4c(c3)OCCO4)C2)CC1 (centres undefined) | 3.8 | -20.2% | 4.2% | 0.1% | -3.7% | -6.0%
COCCNC(=O)c1sc2ncn(CC(=O)N3CCCCC3)c(=O)c2c1C | 12.2 | 25.9µM* | 6.2% | 0.3% | ? | 5.9%
CCOc1cc(CNCCN2CCOCC2)ccc1OCc1ccccc1Cl | ? | 18.4µM* | 2.6% | ? | ? | ?
O=C(Cc1ccccc1)Nc1nnc(-c2ccccc2)o1 | -2.2 | ? | 9.0% | -0.1% | ? | -11.1%
O=c1c(S(=O)(=O)c2ccccc2)cn(Cc2ccccc2)c2cc(N3CCCC3)c(F)cc12 | / | 0.1% | / | / | -5.0% | /
COc1ccc(SCCN2CC[C@@H](NC(=O)OCc3ccccc3)CCC2=O)cc1 | -2.2 | ? | ? | -11.9% | ? | -11.8%
CCCCOCCCn1c(-c2ccco2)nc2nc3ccccc3nc21 | -28.5 | 20.6µM* | ? | -2.5% | ? | -8.1%
CCOC(=O)c1c(NC(=O)c2cc3nc(-c4ccc(Br)cc4)cc(C(F)(F)F)n3n2)sc(C(C)=O)c1C | / | 3.3% | / | / | 20.8% | /
O=C(Nc1ccc(Cl)cn1)c1cccc2ccccc12 | 0.0 | 5.8µM* | ? | ? | 5.17µM* | 11.6µM*
Cc1nn2c(NCCN3CCOCC3)c3c(nc2c1-c1ccccc1)CCCC3 | -14.8 | 5.8µM* | 16.4µM* | 0.0% | 2.59µM* | 2.0%
CCCCc1ccc(NC(=O)CSc2nc(=O)n(CCN3CCOCC3)c3c2CCC3)cc1 | -70.1* | -22.0% | -1.8% | 5.8% | 9.2% | 2.7%
CCCCOc1ccc(C(O)(CC)CCN2CCOCC2)cc1 (centres undefined) | ? | -26.9% | -2.9% | -12.9% | -25.7% | -15.0%
Cc1ccc(C)c(N2CCN(C(=O)c3cc4c(=O)n(Cc5ccccc5)ccc4nc3C)CC2)c1 | / | 23.1µM* | / | / | 16.4µM* | /
Cc1cc(Br)ccc1NC(=O)C1CCCN(S(=O)(=O)c2cccc3nonc23)C1 (centres undefined) | / | -40.4% | / | / | ? | /
Cc1cccc(NC(=O)CNC(=O)CN2CCN(C)CC2)c1C | 3.6 | -7.8% | 15.0% | -3.0% | 6.9% | 1.7%
Cc1cccc(CCn2c(=O)c3ccccc3n(Cc3ccccc3C)c2=O)c1 | / | 16.4µM* | / | / | 14.6µM* | /
SMILES | IL1B secr inh | TDP1 cell noCPT | ELG1 repair inh | HT1080NT lethal | DT40 TDP1 CPT | HT1080 IDH1KD tx
O=C(CSc1nnc(-c2ccccc2F)n1C1CC1)NCc1ccco1 | 2.1 | -5.6% | 0.3% | 5.6% | 11.8% | 9.7%
O=S(=O)(NCc1ccc(Cl)cc1)c1ccc(N2CCCCS2(=O)=O)cc1 | / | 8.2µM* | / | / | 11.6µM* | /
CCN(CC)c1ccc(NC(=O)C2CC(=O)N(Cc3ccccc3)C2)cc1 (centres undefined) | -6.9 | 11.6µM* | 3.2% | -1.1% | ? | -24.2%
COc1ccc(OC)c(/C=N/NC(=O)CCc2ccc(O)c(O)c2)c1 | -26.0 | ? | 1.5% | -18.3% | 20.6µM* | -19.2%
CCOC(=O)c1c(NC(=O)C2=C(C)NC(=S)NC2c2ccc(C)cc2)sc(C)c1C (centres undefined) | -75.7* | 13µM* | ? | ? | ? | -29.6%
COC(=O)c1ccc(NC(=O)Cn2c(-c3nonc3N)nc3ccccc32)cc1 | -5.9 | -13.1% | -5.1% | -5.7% | ? | -13.2%
COc1ccc(NCc2ccc3c(c2)OCO3)cc1Cl | -93.4* | -15.9% | ? | -24.2% | -12.3% | 1.1%[9.24 µM]
O=C(O)C(C=C(Cl)Cl)N1CCOCC1 (centres undefined) | 1.1 | -6.8% | / | 2.9% | -2.3% | -4.0%
O=S(=O)(Nc1nc2ccccc2nc1Cl)c1ccccc1 | 0.0 | 0.7% | -5.5% | -1.0% | 3.2% | 1.9%
Cc1cc(C)cc(S(=O)(=O)c2cn(C)c3cc(N4CCN(C)CC4)c(F)cc3c2=O)c1 | 4.2 | ? | -2.7% | 11.1% | ? | -2.0%
Clc1ccc(C2=NNC(=NCC3CCCO3)SC2)cc1 (centres undefined) | ? | -26.5% | ? | -16.2% | 5.8% | -28.6%
CCN(CC(=O)Nc1ccc2c(c1)OCCO2)CC(=O)Nc1ccccc1C(F)(F)F | 12.4 | -22.6% | 9.7% | 5.5% | -28.0% | 0.9%
CC(CCO)Nc1nc2c(c(=O)n(C)c(=O)n2C)n1Cc1cccc(Br)c1 (centres undefined) | 27.6 | 20.6µM* | -12.3% | -8.1% | 11.6µM* | -4.8%[9.24 µM]
